Experimental data from the supplement of paper PMC3334620.
Whole data set: some 33,000 sequences, median “E-score (-0.5 to 0.5)” near -0.043, cut for the highest 2% near 0.37. Many of the other results were omitted from the sample, so the highest values are more common in it than they were.

Biological target: T1, Upc2 (UniProt Q12151)
T1 sequence: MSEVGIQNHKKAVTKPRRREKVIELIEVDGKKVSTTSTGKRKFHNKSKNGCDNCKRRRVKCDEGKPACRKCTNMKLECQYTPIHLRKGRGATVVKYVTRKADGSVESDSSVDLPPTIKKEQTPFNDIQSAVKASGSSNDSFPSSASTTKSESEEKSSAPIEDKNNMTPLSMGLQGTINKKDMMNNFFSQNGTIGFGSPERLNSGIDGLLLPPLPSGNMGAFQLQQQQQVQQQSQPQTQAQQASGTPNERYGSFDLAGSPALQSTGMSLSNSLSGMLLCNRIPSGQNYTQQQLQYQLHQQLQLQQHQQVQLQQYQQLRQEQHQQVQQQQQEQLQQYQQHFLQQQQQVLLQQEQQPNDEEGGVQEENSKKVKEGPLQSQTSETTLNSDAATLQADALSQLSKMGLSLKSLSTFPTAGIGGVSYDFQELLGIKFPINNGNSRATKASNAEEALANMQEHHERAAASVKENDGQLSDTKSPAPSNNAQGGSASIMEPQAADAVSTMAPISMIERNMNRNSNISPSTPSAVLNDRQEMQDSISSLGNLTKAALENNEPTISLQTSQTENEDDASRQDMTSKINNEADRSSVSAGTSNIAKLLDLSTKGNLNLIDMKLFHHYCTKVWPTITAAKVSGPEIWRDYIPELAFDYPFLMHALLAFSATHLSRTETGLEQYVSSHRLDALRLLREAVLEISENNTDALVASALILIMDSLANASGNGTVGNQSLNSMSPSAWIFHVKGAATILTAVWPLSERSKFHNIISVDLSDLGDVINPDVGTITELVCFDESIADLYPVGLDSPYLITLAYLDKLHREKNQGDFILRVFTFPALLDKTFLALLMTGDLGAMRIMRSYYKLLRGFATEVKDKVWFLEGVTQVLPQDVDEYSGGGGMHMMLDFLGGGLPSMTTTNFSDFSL
Experiment: PBM E-score (8-mer binding enrichment) (E-score (-0.5 to 0.5)); higher = stronger / more preferred TF binding
Conditions: protein concentration: 200 nM; construct: GST-full length
Procedure: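 Universal 'all 10-mer' protein binding microarrays (Agilent AMADID 015681) probed with GST-tagged S. cerevisiae TFs (full-length or DBD) made by in vitro transcription/translation (PURExpress), about 100-200 nM. Bound TF was detected with fluorescent anti-GST. Each ungapped 8-mer (which stands for itself and its reverse complement) is scored by the PBM enrichment score (E-score), a modified Wilcoxon-Mann-Whitney statistic from -0.5 to +0.5, computed with the Universal PBM Analysis Suite. Scale: above 0.35 generally sequence-specific binding.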

Sequence	PBM E-score
CGTTTGTC	0.34
AAGATCAT	0.0203
AAAACTAC	0.137
CGTTTACA	0.441
ACAATGAT	-0.102
CGTCGTCA	0.055
ACCTCGTC	0.0626
AGATGGCC	-0.176
CATGGCTC	-0.0993
GCACGTAC	0.227
GCGCTTAA	0.173
AGCCCTTC	-0.211
TAAACGTA	0.407
ATCGATCC	-0.00332
AGCGAGTG	0.204
AGCGATAT	0.206
GGACGAGA	-0.00291
CGTAAGAG	0.316
CACTTTCA	-0.151
CACGTATC	0.132
TTCGACAA	0.0423
GGAACTGA	-0.0729
ATACGTAT	0.372
ACCGCCAG	-0.0637
CTACGAAC	0.333

Sequence	PBM E-score
AGTATATC	0.0604
GGCATAAC	-0.0916
AACGAATG	0.416
CGCAGCCC	-0.0774
CTCGTTAC	0.36
CGAACGTC	0.135
ACATACGC	0.281
ACGTTCAT	0.169
CTACGAAA	0.272
AACGAAAT	0.398
ACAAACGA	0.466
ATATATAC	0.265
CGTACGGA	0.382
AGCCAACC	0.0299
TCTCGTCA	-0.0265
AACCGAAT	0.277
AAATCGTA	0.383
CAGATACG	0.375
CCGCTGGC	-0.258
ACCGCTAC	0.14
CCTTTACG	0.418
GGTAAAAC	0.0926
ATTGTGCC	-0.149
TAATCGTA	0.42
CAATCGTG	-0.153

Sequence	PBM E-score
CGGAACGA	0.468
ATACTCAT	-0.111
ACAAGACT	-0.00931
TAGATTAA	0.104
GAATACGC	0.175
GAACATCA	-0.0243
CGCGTACA	0.35
CACGATAG	-0.187
CGTATGCC	0.372
CCCCTATA	0.0494
AAACTTTA	-0.0184
ACAACGAG	0.257
GGCGGGTA	-0.00895
TCCGCGCA	-0.0128
AACGATAA	0.381
CACGAGGG	0.114
ACAAGCCT	-0.166
AATAAGTA	0.0339
ACGAGGAC	0.384
AGAGCATG	-0.17
CATTCGTC	0.0696
CATCACGG	0.0314
CACGACGA	0.126
AGACCCAT	-0.186
CGTATGCA	0.377

Sequence	PBM E-score
ACCGATGA	0.0812
AGCTTATA	0.0662
CTGCTCAC	0.00302
CAAGGTGG	-0.0983
ATTAACGC	0.143
CTAGGGAA	-0.179
TTTCCAAA	-0.0113
ACGTAAAC	0.345
ATACGACA	0.477
GCCGCGTA	0.271
ATCGTTCA	0.443
ACTTGTCA	-0.235
GCCGGGTA	-0.143
AGTATCAG	-0.235
GCGTACCC	0.244
AATGTCGC	0.0832
ATTTGCGC	0.024
GGCGTTAA	0.161
AGACGACT	0.0557
ATCTGTAA	-0.0759
CTACGAGA	0.359
CGGGATAC	0.18
CATACAAA	0.114
ATGTCGTC	-0.0259
CATAAACA	-0.00956

Sequence	PBM E-score
CCGCTTAA	0.268
CTCGTTTC	0.452
AGTACATA	-0.0422
TAACGAAA	0.334
GGCCAACC	-0.0824
GAGCACAA	-0.0319
GGGTACAA	-0.0246
GGGTCAAC	-0.231
CTATACGC	0.458
CGTATGAC	0.42
GCGTTTCA	-0.0903
GGAACGAC	0.453
AGGGTAGG	-0.331
AAATCTAA	-0.16
GACGTAGC	0.0263
ACGTAAGA	0.146
ACCACACC	-0.185
ATATACCG	0.194
TTAACGAA	0.448
CTAGTGAA	-0.126
GAGGTCGC	-0.042
CGTATAAC	0.478
TGAACGCA	0.189
GAATCTAA	0.111
ATCTAATC	-0.0686

Sequence	PBM E-score
GGTACACC	0.0641
ACTGACTC	-0.192
ATTTAGAA	-0.14
GCCCTCGC	0.219
AGTTCAGC	-0.205
TCAGGCAA	-0.146
GACGAATA	0.0289
ACCTGGAA	0.0285
ACAAACGG	0.328
CAGGTACA	-0.226
ACTTTATA	0.127
ATAACGAA	0.197
CCTGAAGC	-0.175
GGGTTTAC	0.144
GCGTTTAC	0.372
CTATACTC	0.0215
TGTATCAA	-0.0549
AGACGACG	0.237
TAACTCGA	0.109
ACGTACCG	0.272
GTTTCACA	0.00208
AACAGTTA	-0.135
TAACGATA	0.387
GACAGTGA	-0.0168
CCGAGAAC	0.117

Sequence	PBM E-score
GACGAAGA	-0.0247
AGCTCGTC	0.103
AGAAACGA	0.4
ATTTCTTC	-0.026
AGTATACC	0.124
CGGGCTAG	-0.117
AGAGCATA	-0.0221
CACGACAG	0.0499
CACACTTA	-0.00527
CTTCCACC	-0.173
ACGCATAA	0.172
CAGTCGCC	-0.196
GTCCACAA	-0.215
ACGACGTA	0.413
CCCAGCCA	-0.0649
AACGCTGA	0.0761
TACGAGGA	0.464
CATCTAGA	0.0683
CTCCCAAA	-0.0646
ATTCAAAA	0.0167
GGTCCACA	-0.166
GACCGTGA	-0.166
CGTACAAG	0.442
ATATACGG	0.456
CATCAGTC	-0.123

Sequence	PBM E-score
CGTTAAGA	0.341
CCGAACGA	0.384
TCGGAAAA	0.234
GCTAACAC	-0.0792
GGCCGTAC	0.389
CCTTGTCC	-0.205
CTAAGCTC	-0.201
CCGAGGCC	0.102
GCCTATAC	0.276
ACATCGTC	-0.00985
CCCTGCGC	-0.276
CGTTACGA	0.417
CCATCGTA	0.44
ACTCGACA	0.0576
CCTTTATC	-0.132
AAGAGTAG	-0.128
GCCAACGC	-0.0104
ACCGTACG	0.383
TACAGGAA	0.0741
CACACGAG	0.155
TGTAAAAA	-0.0321
CTAAGAGA	-0.0721
GGCGTAGA	0.048
AGTTTACA	-0.0264
CTACGGAG	-0.138

Sequence	PBM E-score
AAACGGGA	0.369
AGTATAGA	0.137
CACGTTCA	0.092
CGGAGAAA	0.158
ATGAACGC	0.14
GAGGGGGA	-0.0209
AGCAGATG	-0.221
ATCGTTAG	0.239
CACGTACG	0.346
ACTATACG	0.478
GCACCGAA	0.0996
AAACGCTG	0.244
TCATACAA	0.0325
CACTAGCC	-0.0426
CGTATGGA	0.423
AACGACGA	0.454
ACGAGCTC	0.404
ACTGTACG	0.433
CAACGATC	0.11
CCTTCGCA	0.0293
GGCTACTA	-0.0652
CGTACCGC	0.416
GACGAGTA	0.104
ATACGACC	0.474
ACTCTACT	0.0626

Sequence	PBM E-score
CGTACATC	0.352
ATACGCAA	0.37
ACTCGTCT	0.167
CTTTCTCA	0.0661
GACGAGGC	0.0687
GATGGTAC	0.139
AAACGGGG	0.398
GCTGTGTA	0.00184
AACCAAGG	-0.0086
TAATGCTA	-0.11
TACGTAGA	0.18
GAGGTTTA	0.0651
TCTACGAA	0.335
CGATATGC	0.149
CCCTACTA	-0.242
CCATACGA	0.473
CTAACCGA	0.37
ATCGTACA	0.468
AGCGAACT	0.0961
AGTACACG	0.198
CTACGACC	0.364
GCCGTTAA	0.292
ACACGACC	0.154
ACGCTGGA	0.0743
CATCGTAG	0.295

Sequence	PBM E-score
ATGTCGTA	0.45
CAGAAAGA	-0.00388
CGGGCCAA	-0.307
ACCGATAA	0.158
GCTCGTTA	0.39
AGAACGAA	0.376
GGCGTCCA	-0.398
AAATTTAA	0.184
TCACGACA	-0.138
AAACGATG	0.458
ACGGTGGG	0.134
CAACGAAA	0.221
GCGTACGA	0.448
GCTGGACC	-0.0565
CACGAACA	0.0853
CAAAGAAC	-0.0158
GCACCGTA	0.371
GAGTTCTA	-0.141
GGGAACAA	0.0652
CCTGTAAA	-0.0269
AGAAGAAG	-0.0336
AATCGTTA	0.292
CACTCGTA	0.455
ATTATAAC	-0.061
CCATGGAC	-0.201

Sequence	PBM E-score
AGTTTAAC	0.174
CCATAGAA	-0.25
AAAATCCT	0.0605
GGATTTAC	0.00936
CACGAGGC	0.116
CGTTTGAC	0.363
GCGTACAC	0.33
AGGTCTCA	-0.221
CGTTTGAA	0.35
AGCGTACG	0.354
ACGACACG	0.295
CTACAACC	0.0888
GAAACGCC	0.0519
CGTTCCAG	0.391
TCCACTCA	-0.17
GGCGTATA	0.434
ATACGTAC	0.339
AGGAGCCT	-0.12
AAAACTCA	-0.0631
AAAGGTGG	-0.0797
CTTAGATA	-0.0328
AGTATATA	0.282
CCGAGCGA	0.193
TTATCCAA	0.0246
AGACGATA	0.138

Sequence	PBM E-score
ATAGATTC	-0.12
AAAGGGGC	-0.127
CGTAAAAC	0.389
ATCGTTAA	0.435
CCTCGTCG	0.195
CAACGGGC	0.00552
CGTTTAAG	0.468
AGAAACGC	-0.037
GGTAACGA	0.346
GATGGGAA	-0.0309
CGTTCCAA	0.329
ACACGGGC	-0.0605
CCGTATGA	0.392
AAGGAATT	-0.215
TAATGTAA	-0.0142
GTCGTAAA	0.477
AGCTGTAT	-0.0312
ATCGTATG	0.455
ACCGAATA	0.0988
GATCGATC	-0.03
TGCGTAAA	0.294
ACTACGAA	0.185
AGTACGCG	0.189
CCGTTTAC	0.451
GGACGAAA	-0.0427

Sequence	PBM E-score
GGTATACA	-0.0256
ACGACAGC	0.336
GCGTTTTA	0.206
CCGCAGCA	-0.267
AGCGAATG	0.177
ATTTAACG	0.387
CCTTACGC	0.193
CAATCGTA	0.4
GAACCACA	-0.0218
CAGAATTC	-0.03
TTTAGAAA	0.133
ACTCGTCC	-0.141
TGATCCAA	-0.132
ATAGGTCC	-0.132
AAGCTGCG	-0.0191
ACTGTAGG	-0.117
GCGAACCA	0.164
CGATTGAA	0.0171
CGTCTAGA	0.121
